Measurements as given in PubChem BioAssay (Tox21).
Records with an inconclusive call do not appear. Activity calls are given as the source filed them. Unless noted, the call rests on the fitted dose curve.

Legend:
[1] = Nuclear factor erythroid 2-related factor 2/antioxidant responsive element (Nrf2/ARE) small molecule agonists: qHTS cell viability counter screen in human keratinocytes (AID 1919968; active means well fitted curve in the direction sought with a large enough effect in the repeat runs; an effect the other way counts as inactive or inconclusive; further: nearly all actives have a fitted effect of over 55% in size)
Outline: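 CellTiter-Fluor fluorescence, read 1 h after reagent, gave viability in the same wells as the ARE-luciferase assay. KeratinoSens cells (1,500/well) had 23 h compound exposure at 37 C/5% CO2 following 5 h plating.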

[2] = Nuclear factor erythroid 2-related factor 2/antioxidant responsive element (Nrf2/ARE) small molecule agonists: luciferase reporter gene qHTS assay in human keratinocytes (AID 1919969); further: nearly all actives have a fitted effect of over 35% in size
[3] = biological target: Gonadotropin-releasing hormone receptor (Homo sapiens) (UniProt P30968); test: Human gonadotropin-releasing hormone receptor (GnRHR) small molecule agonists, calcium flux assay in GnRHR-HEK293 cells (AID 1920063); further: nearly all actives have a fitted effect of over 35% in size
Chain of Gonadotropin-releasing hormone receptor (Homo sapiens) (P30968 whole entry, looked up): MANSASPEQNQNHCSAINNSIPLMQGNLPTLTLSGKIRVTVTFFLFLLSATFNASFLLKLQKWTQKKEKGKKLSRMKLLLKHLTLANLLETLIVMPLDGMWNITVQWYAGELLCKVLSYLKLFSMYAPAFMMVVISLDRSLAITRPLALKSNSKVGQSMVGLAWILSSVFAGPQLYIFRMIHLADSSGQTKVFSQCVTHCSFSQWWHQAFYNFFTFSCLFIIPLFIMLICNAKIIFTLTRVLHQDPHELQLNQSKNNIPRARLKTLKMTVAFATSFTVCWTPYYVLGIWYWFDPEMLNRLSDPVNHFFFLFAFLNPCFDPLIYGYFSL
Outline: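 Agonist mode: compounds at 15 concentrations, in triplicate, went onto calcium dye-loaded GnRHR-HEK293 cells. Intracellular calcium was then followed as 480/540 nm fluorescence at 1 s intervals over 3 min.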

[4] = biological target: KiSS-1 receptor (Homo sapiens) (UniProt Q969F8); test: Human kisspeptin (KISS1R) small molecule agonists, calcium flux assay in KISS1R-HEK293 cells (AID 1920064; active means well fitted curve in the direction sought with a large enough effect in the repeat runs; an effect the other way counts as inactive or inconclusive)
Chain of KiSS-1 receptor (Homo sapiens) (Q969F8 whole entry, looked up): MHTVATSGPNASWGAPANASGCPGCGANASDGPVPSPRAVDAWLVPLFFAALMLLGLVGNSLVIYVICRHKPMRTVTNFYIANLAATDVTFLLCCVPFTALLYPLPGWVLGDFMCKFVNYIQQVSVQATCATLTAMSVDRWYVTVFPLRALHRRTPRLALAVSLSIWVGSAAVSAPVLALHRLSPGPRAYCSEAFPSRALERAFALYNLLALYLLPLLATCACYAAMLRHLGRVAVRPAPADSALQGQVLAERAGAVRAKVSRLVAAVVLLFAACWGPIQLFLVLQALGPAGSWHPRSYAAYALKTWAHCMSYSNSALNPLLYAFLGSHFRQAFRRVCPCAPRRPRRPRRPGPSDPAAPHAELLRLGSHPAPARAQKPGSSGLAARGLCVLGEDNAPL
Outline: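 Agonist mode: intracellular calcium rise tracked at 1 s intervals over 3 min (480/540 nm) immediately after compound addition to dye-loaded KISS1R-HEK293 stable cells. Each compound tested at 15 concentrations in triplicate.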

[5] = G protein-coupled receptor (GPCR) small molecule agonists, calcium flux assay: HEK293 wild type cell line counter screen (AID 1920065)
Outline: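 Calcium flux counter screen: compound added in agonist mode at 15 concentrations in triplicate to dye-loaded parental HEK293 cells. Fluorescence (480/540) read kinetically for 3 min; ATP served as positive control.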

[6] = p53 small molecule agonists, cell-based qHTS assay with human liver microsomes (AID 1963577)
Outline: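 Fluorescence of the beta-lactamase reporter in p53RE-bla cells, detected with LiveBLAzer substrate (2 h, room temperature, dark), served as the read-out after 16 h compound exposure at 37 C with human liver microsomes and NADPH, each 0.5 mg/mL final.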

[7] = p53 small molecule agonists, cell-based qHTS assay with rat liver microsomes (AID 1963578)
Outline: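 Cells carrying a p53 response element–beta-lactamase reporter were plated and rested 5 h, then dosed with compound in DMSO plus rat liver microsomes and NADPH, each at 0.5 mg/mL final. After 16 h at 37 C, LiveBLAzer substrate was added for 2 h.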

[8] = p53 small molecule agonists, cell-based qHTS assay with human liver microsomes: qHTS cell viability counter screen (AID 1963579); further: nearly all actives have a fitted effect of over 45% in size
Outline: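 Cytotoxicity counter screen: p53RE-bla, 4,000 cells/well; 5 h settle, 37 C/5% CO2; cpd + HLM 0.5 mg/mL + NADPH 0.5 mg/mL (final); 16 h, 37 C; CellTiter-Glo, 30 min RT, luminescence.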

[9] = p53 small molecule agonists, cell-based qHTS assay with rat liver microsomes: qHTS cell viability counter screen (AID 1963580); further: nearly all actives have a fitted effect of over 45% in size
Outline: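 Cytotoxicity counter screen: intracellular ATP measured by CellTiter-Glo luminescence in the same wells as the beta-lactamase reporter read, on HCT-116 p53RE-bla cells exposed 16 h at 37 C to compounds with rat liver microsomes and NADPH, each 0.5 mg/mL final.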

[10] = p53 small molecule agonists, cell-based qHTS assay: qHTS cell viability counter screen (AID 1963581); further: nearly all actives have a fitted effect of over 45% in size
Outline: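 Counter screen read by CellTiter-Glo luminescence (ATP content, 30 min at room temperature), run in the same wells as the beta-lactamase reporter read. HCT-116 p53RE-bla cells saw compounds for 16 h at 37 C.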

[11] = p53 small molecule agonists, cell-based qHTS assay (AID 1963582; active means well fitted activation curve with a large enough effect in the signal ratio in the repeat runs, not every such curve was filed as active; the % refers to the signal ratio)
Outline: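 Read-out is beta-lactamase FRET fluorescence after 2 h at room temperature with LiveBLAzer B/G substrate. p53 response element-bla cells were treated 16 h at 37 C with compounds in DMSO, added 5 h after seeding.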

[12] = biological target: 5-hydroxytryptamine receptor 2A (Homo sapiens) (UniProt P28223); test: 5-hydroxytryptamine receptor 2A (HTR2A) small molecule antagonists, cell-based qHTS assay (AID 1963586); further: nearly all actives have a fitted effect of over 45% in size
Chain of 5-hydroxytryptamine receptor 2A (Homo sapiens) (P28223 whole entry, looked up): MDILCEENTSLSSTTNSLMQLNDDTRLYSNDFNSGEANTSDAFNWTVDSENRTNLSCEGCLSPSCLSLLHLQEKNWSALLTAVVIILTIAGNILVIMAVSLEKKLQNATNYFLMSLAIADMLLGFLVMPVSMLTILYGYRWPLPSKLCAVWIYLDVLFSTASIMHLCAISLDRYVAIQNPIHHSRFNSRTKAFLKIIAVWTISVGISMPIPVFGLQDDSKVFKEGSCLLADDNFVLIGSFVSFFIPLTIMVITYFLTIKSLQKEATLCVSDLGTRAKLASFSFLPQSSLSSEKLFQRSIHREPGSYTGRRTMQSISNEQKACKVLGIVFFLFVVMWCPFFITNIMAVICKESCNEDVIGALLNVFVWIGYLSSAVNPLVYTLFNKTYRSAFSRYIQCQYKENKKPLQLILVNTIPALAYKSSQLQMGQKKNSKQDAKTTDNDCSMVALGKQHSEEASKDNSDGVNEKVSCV
Outline: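 CHO cells stably expressing human HTR2A were plated for 18 h at 37 C, then loaded with calcium dye for 1 h. Compounds were preincubated 5 min at room temperature before DOI (4 nM solution) was added. Kinetic fluorescence was read for 3 min.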

[13] = biological target: 5-hydroxytryptamine receptor 2A (Homo sapiens) (UniProt P28223); test: 5-hydroxytryptamine receptor 2A (HTR2A) small molecule agonists, cell-based qHTS assay (AID 1963587); further: nearly all actives have a fitted effect of over 30% in size
Outline: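 CHO cells stably expressing human HTR2A, plated 18 h, loaded with calcium dye 1 h at 37 C. Agonist mode: compounds added and intracellular calcium fluorescence recorded kinetically for 2 min at 1 sec intervals.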

[14] = biological target: Muscarinic acetylcholine receptor M1 (Homo sapiens) (UniProt P11229); test: Cholinergic receptor muscarinic 1 (CHRM1) small molecule antagonists, cell-based qHTS assay (AID 1963588); further: nearly all actives have a fitted effect of over 40% in size
Chain of Muscarinic acetylcholine receptor M1 (Homo sapiens) (P11229 whole entry, looked up): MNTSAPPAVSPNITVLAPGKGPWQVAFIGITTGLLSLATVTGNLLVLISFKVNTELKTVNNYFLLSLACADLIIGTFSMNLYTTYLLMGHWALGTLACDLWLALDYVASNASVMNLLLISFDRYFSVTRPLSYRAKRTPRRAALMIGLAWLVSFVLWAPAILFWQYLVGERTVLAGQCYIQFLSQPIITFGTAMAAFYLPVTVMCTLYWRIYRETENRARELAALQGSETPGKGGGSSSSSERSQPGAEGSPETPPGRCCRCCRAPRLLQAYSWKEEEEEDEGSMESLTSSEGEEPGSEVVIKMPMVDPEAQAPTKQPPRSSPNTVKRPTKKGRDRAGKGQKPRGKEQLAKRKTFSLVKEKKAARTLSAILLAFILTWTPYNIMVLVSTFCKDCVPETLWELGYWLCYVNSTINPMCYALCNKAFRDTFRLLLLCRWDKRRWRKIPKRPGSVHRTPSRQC
Outline: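 Compounds were tested at 15 concentrations in three independent runs. Dye-loaded CHRM1-CHO cells were exposed 5 min at room temperature before stimulation by acetylcholine added at 50nM. Intracellular calcium was read kinetically on FDSS for 3 min.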

[15] = biological target: Muscarinic acetylcholine receptor M1 (Homo sapiens) (UniProt P11229); test: Cholinergic receptor muscarinic 1 (CHRM1) small molecule agonists, cell-based qHTS assay (AID 1963589); further: nearly all actives have a fitted effect of over 35% in size
Outline: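 Agonist-mode calcium-flux screen: compounds at 15 concentrations, three independent runs, were pin-transferred onto dye-loaded human CHRM1-CHO cells. Fluorescence was then recorded kinetically every second over minutes.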

[16] = cAMP Responsive Elements (CRE) small molecule antagonists, cell-based qHTS assay (AID 1963591; active means well fitted inhibition curve with a large enough effect in the signal ratio in the repeat runs, not every such curve was filed as active; the % refers to the signal ratio)
Outline: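 Antagonist mode: compounds are added alongside the adenylyl cyclase activator NKH477 (0.25 uM final) to CRE-bla HEK293T cells for 3 h. LiveBLAzer FRET substrate, 2 h at room temperature, reports bla expression.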

[17] = biological target: D(2) dopamine receptor (Homo sapiens) (UniProt P14416); test: Dopamine D2 receptor (DRD2) small molecule agonists, cell-based qHTS assay (AID 1963594); further: nearly all actives have a fitted effect of over 35% in size
Chain of D(2) dopamine receptor (Homo sapiens) (P14416 whole entry, looked up): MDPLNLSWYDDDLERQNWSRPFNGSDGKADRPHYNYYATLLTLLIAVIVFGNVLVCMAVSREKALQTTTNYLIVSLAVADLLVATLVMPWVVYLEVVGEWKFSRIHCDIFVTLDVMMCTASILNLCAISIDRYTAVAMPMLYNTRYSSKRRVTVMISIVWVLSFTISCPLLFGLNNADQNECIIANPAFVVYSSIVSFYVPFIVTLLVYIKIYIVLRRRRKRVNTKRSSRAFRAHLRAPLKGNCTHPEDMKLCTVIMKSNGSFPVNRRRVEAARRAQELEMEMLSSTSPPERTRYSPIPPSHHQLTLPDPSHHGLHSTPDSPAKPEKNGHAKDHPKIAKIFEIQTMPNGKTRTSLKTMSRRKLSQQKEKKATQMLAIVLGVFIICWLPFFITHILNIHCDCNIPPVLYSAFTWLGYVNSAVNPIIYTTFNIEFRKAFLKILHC
Outline: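 HEK293 cells stably expressing human DRD2, pre-treated with PDE inhibitor Ro20-1724 (0.1 mM final) and compound 10 min at room temperature, then stimulated with NKH477 (200nM […]) for 30 min. cAMP read by HTRF (665/620 nm).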

[18] = biological target: D(2) dopamine receptor (Homo sapiens) (UniProt P14416); test: Dopamine D2 receptor (DRD2) small molecule antagonists, cell-based qHTS assay (AID 1963595; active means well fitted inhibition curve with a large enough effect in the signal ratio in the repeat runs, with a control signal flat; the % refers to the signal ratio)
Outline: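 Human DRD2 antagonist qHTS measuring cAMP by HTRF. The cells are exposed to compound for 10 min, then to NKH477 (200 nM) and quinpirole (12 nM) for 30 min at RT, with Ro20-1724 (0.1 mM) present throughout.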

[19] = cAMP Responsive Elements (CRE) small molecule agonists, cell-based qHTS assay (AID 1963590)
Outline: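 Agonist mode: compound added to CRE-bla HEK 293T cells (2,000/well, 18 h after plating) for 3 h at 37 C/5% CO2. Reporter activity detected via FRET beta-lactamase substrate, 2 h room-temperature loading.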

[20] = biological target: Beta-2 adrenergic receptor (Homo sapiens) (UniProt P07550); test: Adrenergic beta2 receptor (ADRB2) small molecule antagonists, cell-based qHTS assay (AID 1963592); further: series mostly up to about 92 µM; nearly all actives have a fitted effect of over 50% in size
Chain of Beta-2 adrenergic receptor (Homo sapiens) (P07550 whole entry, looked up): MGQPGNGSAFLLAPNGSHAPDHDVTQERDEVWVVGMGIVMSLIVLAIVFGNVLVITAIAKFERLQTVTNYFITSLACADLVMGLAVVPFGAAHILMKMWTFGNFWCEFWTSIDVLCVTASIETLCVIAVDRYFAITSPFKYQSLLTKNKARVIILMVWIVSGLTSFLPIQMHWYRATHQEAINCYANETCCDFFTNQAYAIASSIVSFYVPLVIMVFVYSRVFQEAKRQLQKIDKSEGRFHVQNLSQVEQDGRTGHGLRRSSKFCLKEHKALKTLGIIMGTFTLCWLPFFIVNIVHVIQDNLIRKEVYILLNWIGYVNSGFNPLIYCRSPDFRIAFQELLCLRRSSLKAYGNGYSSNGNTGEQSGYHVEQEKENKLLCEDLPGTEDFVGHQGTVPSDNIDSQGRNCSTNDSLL
Outline: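 Assay format: CHO-ADRB2 cells, 18-20hr seeding at 37C/5% CO2, then compound plus 1nM isoproterenol agonist mix for 0.5hr RT. Homogeneous time-resolved fluorescence cAMP detection after 1hr, expressed as 665/615 nm ratio.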
On the % scale 0 is the no-effect control and ±100 the full control effect.

C[C@@H]1CCC[C@H](C)N1CCCC(O)(c1ccccc1)c1ccccn1 (some centres not stated)
inactive: Potency [1] | Potency [2] | Potency [3] | Potency [4] | Potency [5] | Potency [6] | Potency [7] | Potency [8] | Potency [9] | Potency [10] | Potency [11] | Potency [12] | Potency [13] | Potency [14] | Potency [15] | Potency [16] | Potency [17] | Potency [18]

O=C1CC(c2ccc(Cl)cc2)CC(=O)N1
inactive: Potency [1] | Potency [2] | Potency [3] | Potency [4] | Potency [5] | Potency [6] | Potency [7] | Potency [8] | Potency [9] | Potency [10] | Potency [11] | Potency [12] | Potency [13] | Potency [14] | Potency [19] | Potency [16] | Potency [20] | Potency [17] | Potency [18]

CC(CO)c1ccccc1 (configuration not stated)
inactive: Potency [1] | Potency [2] | Potency [3] | Potency [4] | Potency [5] | Potency [6] | Potency [7] | Potency [8] | Potency [9] | Potency [10] | Potency [11] | Potency [12] | Potency [13] | Potency [14] | Potency [19] | Potency [16] | Potency [20] | Potency [17] | Potency [18]

C=CCCCCCCCCC(=O)OCCCC
inactive: Potency [1] | Potency [2] | Potency [3] | Potency [4] | Potency [5] | Potency [6] | Potency [7] | Potency [8] | Potency [9] | Potency [10] | Potency [11] | Potency [12] | Potency [13] | Potency [14] | Potency [19] | Potency [16] | Potency [20] | Potency [17] | Potency [18]

CCn1cc(C(=O)O)c(=O)c2cc3c(cc21)OCO3
inactive: Potency [1] | activity, positive = activation [2] -1.35% [at 19 µM] | Potency [3] | Potency [4] | Potency [5] | Potency [6] | Potency [7] | Potency [8] | Potency [9] | Potency [10] | Potency [11] | Potency [12] | Potency [13] | Potency [14] | Potency [15] | activity change, negative = inhibition [16] -7.86% [at 18.9 µM] | Potency [20] | Potency [17] | Potency [18]

O=C(Nc1ccc([N+](=O)[O-])cc1)Nc1ccc([N+](=O)[O-])cc1 (tested in a mixture with another compound)
inactive: Potency [1] | Potency [2] | Potency [3] | Potency [4] | Potency [5] | Potency [6] | Potency [7] | Potency [8] | Potency [9] | Potency [10] | Potency [11] | Potency [12] | Potency [13] | Potency [14] | Potency [19] | Potency [16] | Potency [20] | Potency [17] | Potency [18]

O=C(/C=C/c1ccccc1)OCc1ccccc1
inactive: Potency [1] | Potency [2] | Potency [3] | Potency [4] | Potency [5] | Potency [6] | Potency [7] | Potency [8] | Potency [9] | Potency [10] | Potency [11] | Potency [12] | Potency [13] | Potency [14] | Potency [19] | Potency [16] | Potency [20] | Potency [17] | Potency [18]
